# Data from PubChem BioAssay AID463173 (ICCB-Longwood Screening Facility, Harvard Medical School, 2010).
# Hit rate of the full screen: of about 52,000 compounds, about 4,300 (8.3%) were called active. No stated cut-off is given here; in the data, active means survival mostly below about 52% (no sharp cut-off); inactive means mostly above about 56%. The full list was thinned out, with actives kept by preference.
# Test system: DeltatarO mutant
# Test: growth inhibition of S. aureus wild type versus tarO mutant, primary screen, teichoic acid synthesis inhibitors, RN4220, OD600 (AID 463173)
# Conditions: OD600, 18 h, hits give low values, screened at 18.75 µg/mL (by protocol)
row,SMILES,survival
1,CCOC(=O)c1cc(OC(=O)c2ccccc2OC)n(-c2ccccc2)n1,54% (inactive)
2,Cn1cc(C(=O)Nc2ccc(C#N)cc2)c2ccccc2c1=O,63% (inactive)
3,O=C(NCC(c1cccnc1)N1CCc2ccccc21)c1cccc(Br)c1 (centres undefined),41% (active)
4,Cc1cc2ccccc2n1CCNC(=O)c1ccc(Br)cc1,58% (inactive)
5,CCOc1cc(S(=O)(=O)NCCc2c(C)[nH]c3ccc(C)cc23)ccc1Br,92% (inactive)
6,NC(=O)CN1c2cccc3cccc(c23)S1(=O)=O,104% (inactive)
7,COc1cc2c(cc1OC)C(COc1ccccc1OC)N(C(=O)c1ccc(S(=O)(=O)N3CCCC3)cc1)CC2 (centres undefined),32% (active)
8,Cc1cc(=O)n2c(C(=O)Nc3ccc(C)c(C)c3)c(C(=O)Nc3ccccc3)sc2n1,52% (inactive)
9,Cc1ccc(NC2=CC(c3ccccc3F)N(c3ccc(C)cc3)C2=O)cc1 (centres undefined),49% (inactive)
10,Cc1nn(-c2ccc(N3CCCC3)nn2)c(C)c1CCC(=O)Nc1ccccc1,83% (inactive)
11,CN(C)CCCNc1cc(N2CCN(C3CCCCC3)CC2)c2noc3c2c1C(=O)c1ccccc1-3,51% (inactive)
12,COc1ccc(N(CC(=O)Nc2cccc(C(C)=O)c2)S(=O)(=O)c2ccccc2)c(OC)c1,48% (active)
13,CCc1ccc(NC(=O)Cn2c(=O)n(CCCCC(=O)NCCc3ccccc3)c(=O)c3ccccc32)cc1,84% (inactive)
14,CCc1ccc(Cn2c(CNS(=O)(=O)c3ccc(Cl)s3)nc3cccnc32)cc1,66% (inactive)
15,COc1ccc(-n2cc(C(=O)NCc3ccccc3)c3ccccc3c2=O)cc1,61% (inactive)
16,COc1ccccc1C(=O)Oc1c(Sc2ccccc2)c(C)nn1-c1ccccc1,62% (inactive)
17,COCCNC(=O)C1CC(=O)N(c2ccc(C)cc2)C1 (centres undefined),82% (inactive)
18,Cc1sc2ncn(CC(=O)N3CCN(c4ccccc4F)CC3)c(=O)c2c1S(=O)(=O)N1CCC(C)CC1,74% (inactive)
19,COc1cccc(-n2nnc(-c3nc(-c4ccccc4F)no3)c2C)c1,84% (inactive)
20,CCOc1ccccc1NC(=O)C1CCN(S(=O)(=O)c2cccc3nonc23)CC1,74% (inactive)
21,CCCOc1ccc(-c2nonc2NC(=O)c2cc(OC)c(OC)c(OC)c2)cc1OCCC,84% (inactive)
22,CN(C)c1ccc(NC(=O)Cn2nnc3sc4c(c3c2=O)CCC(C(C)(C)C)C4)cc1 (centres undefined),79% (inactive)
23,COC(=O)CN1C(=O)CSc2ccc(S(=O)(=O)Nc3ccc(F)c(Cl)c3)cc21,83% (inactive)

row,SMILES,survival
1,COC(=O)c1ccc(-n2c(/C=C\c3cccc(Br)c3)nc3ccccc3c2=O)cc1,70% (inactive)
2,Cc1cccc(C(=O)NCc2nnc(SCC(=O)Nc3ccccc3F)n2-c2ccccc2)c1,72% (inactive)
3,COc1cccc(CNC(=O)Cn2cc3c(n2)-c2c(oc(C(=O)N4CCCC4)c2C)CC3)c1,76% (inactive)
4,CCc1ccc(CN2CCC(C(=O)N(C)CCc3ccc(OC)c(OC)c3)CC2)cc1,81% (inactive)
5,Cc1cc(F)ccc1S(=O)(=O)Nc1cc2c(C(=O)O)c(C)oc2c2ccccc12,39% (active)
6,Cc1cc(C)c(/C=C/c2onc(C)c2S(=O)(=O)N2CCC(C(=O)NCc3ccco3)CC2)c(C)c1,90% (inactive)
7,COc1ccc(CCNC(=O)c2ccc3c(c2)N(Cc2ccc(F)cc2)C(=O)c2ccccc2S3(=O)=O)cc1OC,104% (inactive)
8,CCOc1ccc(S(=O)(=O)N2CCC(N3CCN(Cc4ccc(C)cc4)C(=O)C3=O)CC2)cc1,77% (inactive)
9,CC1=C(C#N)C(=O)NC(C)(C)C1,76% (inactive)
10,Cc1cccc(Oc2nc3c(c(=O)n(C)c(=O)n3C)n2C)c1,123% (inactive)
11,Cc1nc2sc(C(N)=O)c(N)c2c(-c2ccc(Br)cc2)c1C(=O)Nc1ccc(Cl)cc1,10% (active)
12,CCc1ccc(NC(=O)CN2C(=O)CC(c3ccccc3)Sc3ccccc32)cc1 (centres undefined),113% (inactive)
13,O=C(CSc1c2c(nc3cc(Cl)ccc13)CCCC2)N1CCN(c2ccccc2F)CC1,50% (inactive)
14,O=c1c2ccccc2n(Cc2cccc(Cl)c2)c(=O)n1Cc1ccccc1,124% (inactive)
15,Cc1ccc(-n2c3c(cc(-c4nc(-c5ccc(Cl)cc5)cs4)c2=O)C(=O)CC(C)(C)C3)cc1,79% (inactive)
16,CCc1ccccc1NC(=O)CSc1nnc(-c2cc(OC)c(OC)c(OC)c2)o1,111% (inactive)
17,CCCCOC(=O)c1ccc(Nc2nc3ccccc3c3nnc(C)n23)cc1,25% (active)
18,CCc1cnc2c(c1SCC(=O)NCc1ccc(C)cc1)c(=O)n(C)c(=O)n2C,70% (inactive)
19,COc1ccc(NC(=O)c2cc3cc(C)ccc3[nH]2)cc1,100% (inactive)
20,CCN(CC)CCCNC(=O)Cn1nc(N2CCN(c3ccccc3OC)CC2)ccc1=O,75% (inactive)
21,CCOc1ccc(C(=O)Oc2c(Sc3ccccc3)c(C)nn2C(C)(C)C)cc1OCC,57% (inactive)
22,Cc1ccc(NC(=O)N2CCc3cc(S(=O)(=O)N4CCC(C)CC4)ccc32)cc1F,105% (inactive)
23,Cc1ccc(C(C)C)c(OCCn2cc(C(=O)c3ccco3)c3ccccc32)c1,35% (active)

row,SMILES,survival
1,CCCOc1ccc(C2C(=O)N(C3CCCCC3)CC(=O)N2C2CCCCC2)cc1OC (centres undefined),91% (inactive)
2,Cc1ccc(NC(=O)N2CCN(c3ccc(Cl)c(Cl)c3)CC2)cc1,102% (inactive)
3,COc1ccc(CNC(=O)CCn2c(=O)c3cccn3c3ccc(F)cc32)cc1OC,91% (inactive)
4,Cc1cc(N2CCC(C)CC2)nc2ccc(NC(=O)CCC(=O)N3CCN(c4ccccc4F)CC3)cc12,52% (inactive)
5,CCCCN(CC)CCCNC(=O)c1cc2c(=O)[nH]c3ccccc3c2n1C,90% (inactive)
6,COCCNc1nc2c(S(=O)(=O)c3ccc(C)c(C)c3)nnn2c2ccc(Cl)cc12,89% (inactive)
7,CCOC(=O)c1cnc2c(C)cc(C)cc2c1Nc1ccc(N2CCOCC2)cc1,14% (active)
8,COc1ccc(NC(=O)c2c(NCc3sccc3C)sc3c2CCCCC3)c(OC)c1,85% (inactive)
9,CCOc1ccc(NC(=O)CC2C(=O)N(c3ccccc3)C(=O)N2CCc2ccc(OC)cc2)cc1 (centres undefined),59% (inactive)
10,CCOC(=O)c1c(C)n(-c2ccccc2)c2ccc(OC(=O)c3cccc(C)c3)cc12,63% (inactive)
11,COc1cccc(CNC(=O)c2cc3c(s2)-c2c(C)cccc2OC3)c1,68% (inactive)
12,COc1ccc(C)cc1NC(c1nnc(-c2ccccc2)o1)c1ccc(F)cc1Cl (centres undefined),-3% (active)
13,CCOc1ccc(S(=O)(=O)Nc2cc3c(C(=O)OCc4ccccc4)c(C)oc3c3ccccc23)cc1,94% (inactive)
14,Cc1cc(F)ccc1S(=O)(=O)NCC(c1ccco1)S(=O)(=O)c1cccs1 (centres undefined),118% (inactive)
15,CN1CCN(c2ncc3c(n2)CCN(Cc2cc(Br)cs2)C3)CC1,109% (inactive)
16,COc1cccc(N2CC(NC(=O)c3ccc(S(=O)(=O)N4CCOCC4)cc3)CC2=O)c1 (centres undefined),117% (inactive)
17,O=C(Nc1cnn(Cc2ccc(Cl)cc2Cl)c1)c1noc2c1CCc1ccccc1-2,47% (active)
18,COc1ccc(OCC(=O)OCc2cc(=O)n3cc(C)sc3n2)cc1,6% (active)
19,COc1cccc(NC(=O)Cn2c(=O)n(-c3ccc(C)cc3)c(=O)c3ccc(C(=O)NCc4ccco4)cc32)c1,80% (inactive)
20,CCCCSCCCNC(=O)CN1C(=O)COc2ccc(S(=O)(=O)N3CCCC3)cc21,66% (inactive)
21,Cc1ccc(OC(C)C(=O)Nc2nonc2-c2ccc(Br)cc2)cc1C (centres undefined),66% (inactive)
22,O=C(COc1ccc(Cl)cc1)Nc1nnc(S(=O)(=O)N2CCCCCC2)s1,55% (active)
23,Cc1cccc(CCNC(=O)c2nn(C)c3c2CSc2ccccc2-3)c1,77% (inactive)

row,SMILES,survival
1,Cn1c(SCC(=O)N2c3ccccc3Sc3ccccc32)nnc1-c1ccco1,77% (inactive)
2,CCOC(=O)c1ccc(NC(=O)CSc2nccn2Cc2ccc(OC)cc2)cc1,79% (inactive)
3,Cc1ccc(CNC(=O)CN2C(=O)C3CCCCN3c3ccc(C(=O)N(C)C)cc32)cc1 (centres undefined),88% (inactive)
4,COc1ccc(C2c3c(-c4ccccc4O)n[nH]c3C(=O)N2CCc2ccccc2)cc1 (centres undefined),21% (active)
5,O=C(NCCN1CCOCC1)c1cnn2c(C(F)F)cc(-c3ccccc3)nc12,86% (inactive)
6,CCc1ccccc1N1C(=O)N(CC(=O)c2ccc(Cl)cc2)c2ccccc2S1(=O)=O,82% (inactive)
7,COc1cccc(-c2cc(C(F)(F)F)nc(NCCc3ccc(OC)c(OC)c3)n2)c1,4% (active)
8,CN1C(C(=O)c2ccccc2)=C(OC(=O)c2ccc(Br)cc2)c2ccccc2S1(=O)=O,123% (inactive)
9,O=[N+]([O-])c1ccc(O)c(-c2ccnc3cc(-c4ccccc4)nn23)c1,20% (active)
10,Cc1ccc(N2CCN(C(=O)c3ccc(Nc4nc5ccccc5n5nnnc45)cc3)CC2)c(C)c1,82% (inactive)
11,CCCN(C(=O)c1cc2c(Cl)nc3ccccc3c2s1)c1cccc(C)c1,31% (active)
12,Cn1c(=O)nc2n(-c3ccc(Br)cc3)c3cccc(Cl)c3cc-2c1=O,80% (inactive)
13,COc1ccc(OC)c(C2=NS(=O)(=O)N(C)C(C(=O)Nc3ccc(F)cc3F)=C2)c1,72% (inactive)
14,COc1ccc(OCCCCn2c(C3CC(=O)N(c4cccc(Cl)c4)C3)nc3ccccc32)cc1 (centres undefined),86% (inactive)
15,CCOC(=O)Cn1c(-c2cccs2)cc2cc(Cl)ccc21,59% (inactive)
16,CCOC(=O)CSc1nc2cc3c(cc2c(=O)n1CCCCCC(=O)NCc1ccc(OC)cc1)OCO3,72% (inactive)
17,O=C(NCCc1ccc(Cl)cc1)c1ccc(CS(=O)(=O)Cc2ccccc2F)o1,-1% (active)
18,CCCc1nn2c(=O)cc(COC(=O)c3ccccc3NC(=O)c3ccc(OCC)cc3)nc2s1,49% (inactive)
19,Cc1cc(NS(=O)(=O)c2ccc(NC(=O)COc3cc(C)c(Br)cc3C(C)C)cc2)no1,13% (active)
20,CCN(Cc1ccccc1)S(=O)(=O)c1ccc(F)c(C(=O)Nc2cc(C(F)(F)F)ccc2Cl)c1,17% (active)
